# Where “and” joins values, the source holds several entries; their conditions need not be identical. Equal values may be shown once.
# Test: sensitizers of A549 cells to miR-34 induction, primary screen, imaging, A549 dox-inducible miR-34, nuclei and caspase counts (AID 1347080); also: test concentration not given here
# Settings: A549 miR-34 inducible, Hoechst nuclei count, 48 h; measured here: total cells without miR-34 induction
row,Structure (SMILES),cell count
1,CCCCCCCCCCCCCCP(=O)(O)O,5470
2,CCCCCCCC/C=C\CCCCCCCC(=O)NCC(=O)O,5840
3,CCCCCCCCCCCCCCCC(=O)N[C@H]1CCOC1=O,5590
4,CCCCC[C@H](O)/C=C/[C@H]1C=CC(=O)[C@H]1C/C=C\CCCC(=O)O,5800
5,CCCCC[C@H](O)C/C=C1/C(=O)C[C@H](O)[C@@H]1C/C=C\CCCC(=O)O,5650
6,CCCCC[C@H](O)/C=C/[C@H]1C=CC(=O)[C@H]1CCCCCCC(=O)O,5760
7,COc1cc(/C=C/C(=O)N2CCCCCC2)cc(OC)c1OC,7910
8,CCCCCCCCCCCCCCCCCCCCCCCC(=O)NCCS(=O)(=O)O,5600
9,CC(C)OC(=O)CCC/C=C\C[C@@H]1[C@@H](/C=C/[C@@H](O)CCc2ccccc2)[C@H](O)C[C@@H]1O,5870
10,Cc1ccccc1C#Cc1ccc(CCC(=O)O)cc1,5930
11,CCCCC/C=C\C/C=C\C/C=C\C/C=C\CCCC(=O)OCc1ccsc1,6340
12,CCCCC/C=C\C/C=C\C/C=C\C/C=C\CCCC(=O)O[C@H](COCCCCCCCCCCCCCCCC)COP(=O)([O-])OCC[N+](C)(C)C,5910 and 6160
13,COC(=O)CCC[C@H](O)[C@H](O)CO,5040
14,CS(=O)(=O)NC(=O)CCCCCCCCCC=C(Br)Br,5700
15,CCCCC/C=C\C/C=C\CC/C=C\CCCC(=O)OC,6340
16,COc1ccc2c(c1)c(CC(=O)NCCc1ccccc1)c(C)n2C(=O)c1ccc(Cl)cc1,5920
17,c1ccc2c(NCCCCCCCNc3c4c(nc5ccccc35)CCCC4)c3c(nc2c1)CCCC3,4230

# Reference: PubChem BioAssay
